USP8 block = human USP8 deubiquitinase inhibition; 47,000 tested, 4.2% active; inhibition, % at 20 µM; P40818; AID 1645853; purified USP8, Ub-rhodamine cleavage fluorescence, 30 min
USP17 inh = inhibitors of human USP17 deubiquitinase; purified USP17, Ub-rhodamine cleavage fluorescence, 3 h; inhibition, % at 50 µM; 47,000 tested, 6.5% active; AID 1645855; A8MUK1
USP28 block = human USP28 deubiquitinase inhibition; purified USP28, Ub-rhodamine cleavage fluorescence, 30 min; 47,000 tested, 3% active; AID 1645857; inhibition, % at 25 µM; Q96RU2
USP10 block = human USP10 deubiquitinase inhibition | 47,000 tested, 1.1% active | AID 1645856 | Q14694 | purified USP10, Ub-rhodamine fluorescence, 60 min | inhibition, % at 20 µM
USP30 inh = human USP30 deubiquitinase inhibition | purified USP30, Ub-rhodamine cleavage fluorescence | Q70CQ3 | 47,000 tested, 5.3% active | inhibition, % at 25 µM
The depositor's hits bear a star. Rows were chosen to be rich in hits. Some 14% of all compounds tested hit in one or more screens of this group. No stated cut-off is given here; in the data, active means inhibition above about 30%; inactive means the rest.

SMILES	USP8 block	USP17 inh	USP28 block	USP10 block	USP30 inh
CC1CCN(CCNC(=O)c2cc3cn(C4CC4)cc3s2)CC1	54*	-19	-63	-7	-179
O=C(CN(Cc1ccccc1)S(=O)(=O)c1ccc(Cl)cc1)Nc1cccnc1	-1	-15	8	-7	-27
COc1cc(OC)c2cc(C(=O)N[C@@H](Cc3ccccc3)C(=O)O)n(C)c2c1	58*	36*	5	6	0
CC(=O)c1ccc(S(=O)(=O)N(Cc2ccc(C(=O)NC3CC3)cc2)C2CC2)cc1	16	27	15	5	30*
O=C(CCCCCn1c(=O)[nH]c2ccccc2c1=O)NCCc1ccc(Cl)cc1	48*	16	8	1	22
COc1ccc2c(c1)CCc1c-2n[nH]c1C(=O)Nc1cc(C)on1	3	33*	34*	23	55*
CC(CN=C1NS(=O)(=O)c2ccccc21)c1ccccc1 (centres undefined)	29	14	15	9	16
COc1ccccc1NS(=O)(=O)c1ccc(C(=O)NCc2ccc(S(N)(=O)=O)cc2)cc1	10	14	16	3	10
O=C(NCCc1ccco1)c1ccc(N2CCOc3ccccc32)s1	20	57*	22	19	47*
COc1ccccc1OC(C)C(=O)Nc1noc(-c2ccccc2)n1 (centres undefined)	8	1	3	3	18
Cc1cccc(C(=O)N2CCc3cc(-c4nc(NC(=O)CN5CCc6ccccc6C5)sc4C)ccc32)c1	79*	66*	20	3	12
CCC[C@H]1O[C@@H]2CC(=O)O[C@@H]2C2=C1C(=O)c1c(O)cccc1C2=O	-7	84*	54*	-14	-19

Source: PubChem (Buhrlage Lab, Dana-Farber Cancer Institute and Novartis Institutes for BioMedical Research (Cambridge, Mass))
